This passage reports growth results from PubChem BioAssay (NCI).

Test systems include HCT-15 colon; HT29 colon; SNB-75 CNS; SNB-19 CNS; U251 CNS; PC-3 prostate; SK-MEL-5 melanoma; UACC-62 melanoma; LOX IMVI melanoma; SK-MEL-28 melanoma; SK-MEL-2 melanoma; EKVX NSCLC; SN12C renal; UO-31 renal; TK-10 renal; ACHN renal; CAKI-1 renal; A498 renal; CCRF-CEM leukemia; MOLT-4 leukemia.
Experiment in all cases: NCI-60 one-dose screen, 48 h (100 = growth as untreated, 0 = no growth, -100 = all killed)
Holding throughout (conditions): 10 µM unless noted

This is part of a sample that, as a whole, favours compounds with a hit. Of some 83,000 tested, about 20% had one in any assay.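 Interpretation: 100, growth as untreated; towards 0, rising growth inhibition; 0, no net growth; 0 to -100, cell death. Compounds scoring below 10 were considered active.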 A number with no mark means an inactive call. Calls of active or inactive are those of the source.

For `COc1ccc(-c2c(C(N)=O)c(N)n(Cc3nc4ccccc4[nH]3)c(=O)c2C#N)c(OC)c1`, the growth was 98.4% in the assay on HCT-15 colon; 113% with HT29 colon; 88.3% in the assay with SNB-75 CNS; 98.7% in the assay on SNB-19 CNS; 97.2% in the assay with U251 CNS; 97.4% with PC-3 prostate. Besides, the growth in the assay with SK-MEL-5 melanoma is 97.3%; with UACC-62 melanoma it was 91.6%; in the assay on LOX IMVI melanoma, 96.4%; in the assay with SK-MEL-28 melanoma, 109%; with SK-MEL-2 melanoma, 99.2%; in the assay on EKVX NSCLC, 95.4%. Further, the growth in the assay with SN12C renal is 101%; in the assay on UO-31 renal it was 68%; in the assay with TK-10 renal it was 150%; in the assay on ACHN renal it was 96.2%; with CAKI-1 renal, 78.9%; with A498 renal, 102%. The growth is 107% in the assay with CCRF-CEM leukemia and 102% in the assay on MOLT-4 leukemia.

For the compound `O=C(COc1ccc(/C=C2\C(=O)Nc3ccc(F)cc32)cc1)Nc1ccccc1`, the growth in the assay with HCT-15 colon was 99.1%; in the assay with HT29 colon it was 107%; with SNB-75 CNS it was 94.7%; with SNB-19 CNS, 93.3%; in the assay on U251 CNS it was 94.4%; with PC-3 prostate, 94.9%. In addition, the growth in the assay on SK-MEL-5 melanoma was 100%; with UACC-62 melanoma, 88.1%; in the assay on LOX IMVI melanoma, 79.6%; in the assay with SK-MEL-28 melanoma it was 106%; with SK-MEL-2 melanoma, 122%; in the assay with EKVX NSCLC, 95.8%. Besides, the growth in the assay on SN12C renal was 102%; in the assay on UO-31 renal it was 85.4%; in the assay on TK-10 renal it was 118%; in the assay on ACHN renal, 93.7%; in the assay on CAKI-1 renal it was 82.4%; in the assay with A498 renal, 99%. For the same compound, the values for the growth in the assay with CCRF-CEM leukemia and in the assay on MOLT-4 leukemia were 96.9% and 99.2%, respectively.

For `Cc1[nH]c(C(=O)Nc2ccc(S(=O)(=O)N3CCCCC3)cc2OCCOCCOCCOCCOCCOCCOCCOCCOCCOc2cc(S(=O)(=O)N3CCCCC3)ccc2NC(=O)c2[nH]c(C)c3c2CCCCC3=O)c2c1C(=O)CCCC2`, the growth in the assay on HCT-15 colon is 30.9%; in the assay with HT29 colon it was 4.45% (active); in the assay with SNB-75 CNS it was -2.1% (active); in the assay on SNB-19 CNS it was 33.3%; with U251 CNS, 24.3%; in the assay with PC-3 prostate it was 28.8%. In addition, the growth in the assay on SK-MEL-5 melanoma was 14.8%; in the assay on UACC-62 melanoma, -32.5% (active); in the assay with LOX IMVI melanoma, -75.1% (active); in the assay on SK-MEL-28 melanoma, 35.1%; in the assay with SK-MEL-2 melanoma, -11.7% (active); in the assay with EKVX NSCLC, 44%. The growth with SN12C renal is 23.1%; with UO-31 renal, 40.5%; with TK-10 renal it was 8.54% (active); in the assay on ACHN renal, 67.5%; in the assay on CAKI-1 renal, 15.9%; with A498 renal, -42.9% (active). For the same compound, the growth with CCRF-CEM leukemia was 38.4%; in the assay with MOLT-4 leukemia, 11.8%.

`COc1ccc(-c2nc(C#N)c(N3CCC(S(=O)(=O)N4CCOCC4)CC3)o2)cc1`: the growth was 105% with HCT-15 colon; 101% with HT29 colon; 103% with SNB-75 CNS; 96.9% in the assay on SNB-19 CNS; 104% in the assay with U251 CNS; 98.2% in the assay with PC-3 prostate. Further, the growth with SK-MEL-5 melanoma was 97.1%; in the assay on UACC-62 melanoma it was 96.3%; in the assay on LOX IMVI melanoma, 100%; in the assay on SK-MEL-28 melanoma, 99%; with SK-MEL-2 melanoma, 102%; in the assay with EKVX NSCLC, 105%. Also, the growth with SN12C renal was 99.5%; in the assay with UO-31 renal it was 89.1%; in the assay with TK-10 renal it was 131%; in the assay on ACHN renal it was 97.8%; in the assay on CAKI-1 renal, 92.9%; in the assay on A498 renal, 100%. Further, the growth was 101% in the assay with CCRF-CEM leukemia and 98.3% with MOLT-4 leukemia.

For `COc1ccc([C@@H]2C(=O)N(c3cc(OC)c(OC)c(OC)c3)[C@H]2c2ccc(OC)c(O)c2)cc1`, the growth in the assay with HCT-15 colon was 10.8%; in the assay on HT29 colon, -12% (active); in the assay on SNB-75 CNS, 43.1%; in the assay on SNB-19 CNS it was 29.7%; in the assay on U251 CNS it was 19.3%; in the assay with PC-3 prostate, 29.8%. Further, the growth in the assay on SK-MEL-5 melanoma is -22.9% (active); in the assay on UACC-62 melanoma it was 29.2%; in the assay on LOX IMVI melanoma, 19.4%; in the assay on SK-MEL-28 melanoma it was 67.8%; with SK-MEL-2 melanoma, 21.3%; in the assay with EKVX NSCLC it was 48.4%. Also, the growth was 27.3% in the assay with SN12C renal; 25.4% with UO-31 renal; 113% in the assay with TK-10 renal; 28.3% in the assay on ACHN renal; 21% in the assay on CAKI-1 renal; -28.5% (active) in the assay on A498 renal. In addition, the growth was 21.5% with CCRF-CEM leukemia and 16% in the assay on MOLT-4 leukemia.

Regarding `C#C[C@]1(O)CC[C@H]2[C@@H]3CC=C4c5sc(Nc6cc(C)cc(C)c6)nc5CC[C@]4(C)[C@H]3CC[C@@]21C`, the growth was -37.1% (active) with HCT-15 colon; 0.349% (active) in the assay on HT29 colon; 10.2% with SNB-75 CNS; 14.8% with SNB-19 CNS; 8.96% (active) with U251 CNS; -8.26% (active) with PC-3 prostate. Besides, the growth was -42.5% (active) in the assay with SK-MEL-5 melanoma; -16.4% (active) in the assay on UACC-62 melanoma; -68.3% (active) in the assay on LOX IMVI melanoma; -37.9% (active) in the assay on SK-MEL-28 melanoma; 14% in the assay with SK-MEL-2 melanoma; -3.54% (active) with EKVX NSCLC. For the same compound, the growth with SN12C renal was 51.4%; in the assay on UO-31 renal it was 8.23% (active); with TK-10 renal, 62.8%; in the assay on ACHN renal it was 34.3%; in the assay with CAKI-1 renal, 11%; in the assay with A498 renal, -3.87% (active). The growth in the assay with CCRF-CEM leukemia was 10.7%; with MOLT-4 leukemia it was 0.923% (active).

For `CC(C)(C)c1cc(NC(=O)Nc2ccc(-c3cn4c5c(sc4n3)CCc3c[nH]cc3-5)cc2)no1`, the growth in the assay with HCT-15 colon was 5% (active); in the assay on HT29 colon, -66% (active); in the assay on SNB-75 CNS, -12.9% (active); in the assay on SNB-19 CNS it was 21.7%; with U251 CNS, -14.6% (active); with PC-3 prostate, 21.9%. Besides, the growth in the assay on SK-MEL-5 melanoma was 19.1%; with UACC-62 melanoma it was 49.9%; with LOX IMVI melanoma, -22.5% (active); in the assay with SK-MEL-28 melanoma it was 23.1%; in the assay on SK-MEL-2 melanoma it was -11.7% (active); with EKVX NSCLC it was 32.9%. The growth in the assay with SN12C renal is 44.2%; with UO-31 renal, 7.92% (active); in the assay on TK-10 renal, 65.2%; in the assay with ACHN renal, 21.2%; in the assay with CAKI-1 renal, 13.9%; in the assay on A498 renal, -17.9% (active). In addition, the growth in the assay with CCRF-CEM leukemia is 15.1%; with MOLT-4 leukemia it was -10.8% (active).

As to `Clc1ccc2[nH]cc(-c3nn4cc(-c5ccncc5)nc4s3)c2c1`, the growth with HCT-15 colon is 57.6%; in the assay on HT29 colon, 72.8%; in the assay with SNB-75 CNS, 72.4%; in the assay on SNB-19 CNS, 24.4%; in the assay with U251 CNS it was 52.5%; in the assay on PC-3 prostate it was 9.36% (active). Besides, the growth with SK-MEL-5 melanoma is 38.3%; in the assay with UACC-62 melanoma, 25.8%; in the assay with LOX IMVI melanoma, 49.9%; in the assay with SK-MEL-28 melanoma, 53.8%; in the assay with SK-MEL-2 melanoma, 79%; in the assay with EKVX NSCLC it was 56.5%. The growth with SN12C renal is 33.9%; in the assay on UO-31 renal it was 39.6%; in the assay on TK-10 renal it was 125%; with ACHN renal, 30.3%; in the assay with CAKI-1 renal it was 54.5%; in the assay with A498 renal, 90.8%. For the same compound, the growth was 75.2% in the assay with CCRF-CEM leukemia and 81.8% with MOLT-4 leukemia.
